Hit rate of the full screen: of about 220,000 compounds, about 910 (0.41%) were called active. Shown is part of a subset that was picked to be rich in actives. Results with a measured potency or affinity are listed apart. Unmarked numbers belong to inactive results.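 Rule for the calls: active = primary inhibition above the hit cutoff, then over 50% inhibition at one or more dose response concentrations (cut at about 23% in these data, passing the limit was not always enough); inconclusive = conflicting primary data, or primary hits not chosen for dose response; inactive = low primary inhibition, or under 50% at every dose.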
What follows are compounds tested against Aminopeptidase N (Plasmodium falciparum (isolate 3D7)) (UniProt O96935) (assay: P. falciparum M1AAP inhibitors, biochemical, fluorogenic H-Leu-NHMec substrate, 1536-well (AID 1445;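 note: plate controls were DMSO full reaction for no effect and no enzyme background for full effect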)). Conditions: recombinant M1AAP, H-Leu-NHMec fluorogenic kinetic assay; at 30 µM, active compounds read high unless noted.
Chain of Aminopeptidase N (Plasmodium falciparum (isolate 3D7)) (O96935 whole entry, looked up): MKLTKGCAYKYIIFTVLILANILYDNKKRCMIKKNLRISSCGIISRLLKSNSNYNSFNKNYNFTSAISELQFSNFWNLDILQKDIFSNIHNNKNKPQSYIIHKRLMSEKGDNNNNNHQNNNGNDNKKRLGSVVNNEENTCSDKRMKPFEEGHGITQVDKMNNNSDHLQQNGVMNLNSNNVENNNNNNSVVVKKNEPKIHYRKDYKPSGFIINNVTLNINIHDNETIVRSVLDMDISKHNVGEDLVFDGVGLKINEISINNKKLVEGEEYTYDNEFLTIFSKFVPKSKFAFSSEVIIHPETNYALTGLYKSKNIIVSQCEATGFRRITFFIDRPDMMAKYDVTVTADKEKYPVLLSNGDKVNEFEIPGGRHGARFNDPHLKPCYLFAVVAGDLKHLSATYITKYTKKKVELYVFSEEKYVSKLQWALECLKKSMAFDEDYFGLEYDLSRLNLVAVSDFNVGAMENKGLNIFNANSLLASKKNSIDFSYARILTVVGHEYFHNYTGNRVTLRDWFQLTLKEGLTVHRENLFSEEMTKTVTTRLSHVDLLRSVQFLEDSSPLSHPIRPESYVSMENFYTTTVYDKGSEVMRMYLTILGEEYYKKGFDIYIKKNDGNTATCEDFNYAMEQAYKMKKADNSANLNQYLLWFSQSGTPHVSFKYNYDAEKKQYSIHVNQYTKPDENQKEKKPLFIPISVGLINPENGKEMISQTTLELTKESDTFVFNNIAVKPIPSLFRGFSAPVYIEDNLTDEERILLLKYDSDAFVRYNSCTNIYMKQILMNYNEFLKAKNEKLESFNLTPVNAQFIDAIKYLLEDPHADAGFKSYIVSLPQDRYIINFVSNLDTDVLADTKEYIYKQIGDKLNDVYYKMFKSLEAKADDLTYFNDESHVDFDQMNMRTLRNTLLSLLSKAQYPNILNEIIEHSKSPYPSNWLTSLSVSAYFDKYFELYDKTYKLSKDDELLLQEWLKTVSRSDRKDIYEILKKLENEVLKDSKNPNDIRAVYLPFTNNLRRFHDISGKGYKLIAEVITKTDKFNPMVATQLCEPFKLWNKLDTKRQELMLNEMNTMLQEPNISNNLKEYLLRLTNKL

Structure (SMILES) | inhibition
C[C@H](NC(=O)c1nc[nH]c1C(=O)NCCCCCNC(=O)OC(C)(C)C)C(=O)OC(C)(C)C | -4.42%
CCOc1ccc(N2CC(=O)N/C2=N\c2nc(C)cc(C)n2)cc1 | 0.69%
COc1ccc(CNC(=O)C(c2ccncc2)N(C(=O)Cc2cccs2)c2ccccc2C)cc1 (stereo not drawn) | -1.48%
Cc1c(C(=O)OC2CCCC2)[nH]c2c1C(=O)CC(c1ccco1)C2 (stereo not drawn) | 25.6% (active)
CCC(CC)C(=O)OCC(=O)Nc1ccc(S(=O)(=O)N2CCOCC2)cc1OC | -0.13%
COc1ccc(-c2cc(C(=O)NCc3ccccc3)no2)cc1OC | -1.3%
O=C(/C=C\Nc1ccc2c(c1)OCO2)c1ccc(Cl)s1 | 3.02%
CC1(C)NC(=O)N(CCCCOc2ccccc2[N+](=O)[O-])C1=O | 1.49%
Cc1cccc(NC(=O)CCCN2C(=O)c3ccccc3C2=O)n1 | -6.68%
N#CC1=C(N)C2=C(N3CCCCC3)CCCC2C1(C#N)C#N (stereo not drawn) | 27.6% (active)
C=CCSC1=N/C(=C\c2cc(OCC)c(OC(C)=O)c([N+](=O)[O-])c2)C(=O)S1 | 10.7%
CC(=O)Nc1ccc(S(=O)(=O)NNC2=NS(=O)(=O)c3ccccc32)cc1 | 5.01%
COc1ccc(-c2nc(CSCC(=O)N3CCN(c4cccc(C)c4)C(C)C3)c(C)o2)cc1OC (stereo not drawn) | 23.8% (active)
CCN(CC)CCCN1C(=O)c2oc3ccccc3c(=O)c2C1c1cccs1 (stereo not drawn) | 23.3% (active)
CCn1c(CSc2nc3ccccc3s2)nnc1SCC(=O)c1ccc(Cl)cc1 | 11.1%
CCc1ccc(OCC(=O)NC(NC(=S)Nc2ccc(C)cc2C)C(Cl)(Cl)Cl)cc1 (stereo not drawn) | 1.79%
Fc1ccc2c(c1)C1C=CCC1C(c1cc3c(cc1Br)OCO3)N2 (stereo not drawn) | 5.12%
CCC1=NN2C(=N)/C(=C\c3cccn3-c3cccc(Cl)c3)C(=O)N=C2S1 | 7.8%
COc1ccc2c(CC(=O)NCC3CCC(C(=O)O)CC3)cc(=O)oc2c1 (stereo not drawn) | 3.73%
Cc1ccc(OCC(=O)Nc2ccc(N3CCN(C(=O)c4ccc(C)cc4)CC3)cc2)cc1 | -2.61%
CCC(C)(C)NC(=O)C(c1cccnc1)N(C(=O)c1csnn1)c1ccccc1 (stereo not drawn) | -0.28%
O=C(CCCCn1c(=O)[nH]c2ccsc2c1=O)NCC1CCCO1 (stereo not drawn) | -2.47%
COC(=O)C1=C(N)Oc2cc(C)n(C)c(=O)c2C1c1ccc(Cl)cc1 (stereo not drawn) | -1.12%
Cc1sc2nc3c(C(=O)N4CCCC4)cc(C(=O)c4ccccc4O)cn3c(=O)c2c1C | 17.2%
Cc1ccc(NC(=O)C(=O)NN)cc1 | 3.55%

Structure (SMILES) | inhibition
CC(=O)Nc1ccc(NC(=O)c2ccccc2S(=O)(=O)c2ccccc2[N+](=O)[O-])cc1 | 6.51%
CCn1cc(CNC(=O)CSc2nc(-c3ccc(OC)c(OC)c3)cc(C(F)(F)F)n2)c(C)n1 | 8.78%
O=c1[nH]c(Cc2ccccc2Cl)nc2ccccc12 | -2.4%
COCc1nnc(NC(=O)c2sc3ccccc3c2Cl)s1 | 17.9%
O=S(=O)(Nc1cccnc1)c1cc(Cl)ccc1Cl | 25.4% (active)
Cc1ccc(N(C(=O)C2CCC(=O)N2)C2(C(=O)NC3CCCCC3)CCCCC2)cc1 (stereo not drawn) | 3.72%
CS(C)(=O)=NS(=O)(=O)c1ccc(Cl)cc1 | 1.82%
CCC1=NN2C(=N)/C(=C\c3cccn3-c3ccc(Cl)cc3)C(=O)N=C2S1 | 8.09%
Cc1cc2cc(CN(Cc3ccco3)S(=O)(=O)c3c(C)ccc4nsnc34)c(=O)[nH]c2cc1C | 12.1%
Cc1ccc(CN2CCN(C3CSCCSC3)CC2CCO)cc1 (stereo not drawn) | -1.96%
O=C(NCc1cccs1)C1CCN(S(=O)(=O)c2cccc3nsnc23)CC1 | 6.27%
O=C1OC(c2cccs2)=N/C1=C\c1ccc(-c2cccc(Cl)c2)o1 | 24.5% (active)
O=C(N/N=C/c1cccnc1)c1ccccc1OCc1ccc(Cl)cc1 | -4.49%
COc1ccc(C(C(=O)NC2CCCCC2)N(C(=O)c2sc(C)nc2C)c2ccccc2)cc1 (stereo not drawn) | -2.38%
Cc1cccc(-c2cc(N)n(-c3ccccc3)n2)c1 | 15.4%
COc1ccc(/C=C2\SC(=S)N(N3CCOCC3)C2=O)c(OC)c1 | 1.37%
O=c1[nH]c(CN2CCN(c3ccc([N+](=O)[O-])cc3)CC2)nc2ccsc12 | 25.9% (active)
O=S(=O)(Nc1ccc(-c2nc3cccnc3s2)cc1)c1ccc(Cl)s1 | 13.1%
Cc1ccc(NC(=O)Cn2c(/C=C/c3ccccc3)nc3ccccc32)cc1C | 7.46%
CC1(C)CC(=O)C(C=NCCN2CCN(C(=S)NC3CCCCC3)CC2)=C(O)C1 | -1.18%
CCOc1ccc(/C=C2\SC(=S)NC2=O)cc1OC | 17.4%
CC1CCC(NC(=O)C2CCN(S(=O)(=O)c3ccc4nc5c(c(C(=O)O)c4c3)CC(C)CC5)CC2)CC1 (stereo not drawn) | 7.59%
CCN(CC)S(=O)(=O)c1ccc(C(=O)Nc2ccc3c(c2)OCCO3)cc1 | 4.24%
Cc1[nH]c(=O)c(C#N)c(C)c1Cc1ccc(Cl)cc1Cl | 4.22%
O=C(CC(Cc1ccccc1)c1ccco1)NC1CCCCC1 (stereo not drawn) | 3.48%

Structure (SMILES) | inhibition
Fc1ccc(CN2CCSCC2)cc1Br | 0.38%
O=[N+]([O-])c1cc(C(F)(F)F)ccc1N/N=C/c1cc2ccccc2nc1Cl | -1.36%
Cc1cccc2cc(CN(C(=O)c3cnccn3)C3CCCCC3)c(Cl)nc12 | 5.74%
O=C(O)c1cccc(CSc2n[nH]c(-c3ccc(Cl)cc3Cl)n2)c1 | 7.08%
COc1ccc(CN(C)CC(=O)Nc2ccccc2-c2ccccc2)c(OC)c1 | 6.36%
CC(/C=C1\SC(=S)N(NC(=O)c2ccccc2C)C1=O)=C\c1ccccc1 | 4.17%
COC(=O)[C@H](CC(C)C)NC(=O)NCc1ccc(Cl)cc1 | 5.26%
c1cc2c(cc1C1=NNC(=NC3CC3)SC1)OCCO2 | 8.68%
COc1ccc(/C=C2/SC(=O)N(CCC(=O)Nc3ccccc3)C2=O)cc1OC | -3.04%
CC(=O)Nc1ccccc1C(=O)C(=O)Nc1cccc(C(=O)NCc2ccc(C)cc2)c1 | 2.5%
COCCCNC(=O)Cn1nnc(-c2ccc(NC(=O)c3ccccc3F)cc2)n1 | 0.6%
CCC(C)(C)NC(=O)CN(C(=O)CCC(=O)Nc1cc(C)ccn1)c1ccc2c(c1)OCO2 | 10.3%
Cc1ccc(-c2n[nH]c(=O)c3ccccc23)cc1N | 12.6%
COc1cc(/C=C2/NC(=O)N(Cc3ccccc3F)C2=O)cc(OC)c1O | 11%
COc1ccc(NC(=O)CSc2ncn[nH]2)c([N+](=O)[O-])c1 | -0.25%
O=C1C(C2=NC(C(=O)O)C3C(=O)N(c4ccc(Cl)cc4)C(=O)C23)=C(O)c2ccccc21 (stereo not drawn) | 25.7% (active)
Cc1oc2cc([N+](=O)[O-])c(O)c([N+](=O)[O-])c2c1C(=O)c1ccc(Cl)cc1 | 16.5%
Cc1ccc(S(=O)(=O)NC(=O)NCCCCNC(=O)NS(=O)(=O)c2ccc(C)cc2)cc1 | 0.51%
CCN(Cc1ccncc1)C(=O)CCc1nnc(CCc2ccccc2OC)o1 | -2.71%
Fc1ccc(C2=Nn3c(nnc3-c3ccco3)SC2)cc1 | 4.7%
CN1CCN(C(=O)c2cc(Cl)ccc2Cl)CC1 | 8.9%
NC(=O)Cn1c(-c2nonc2N)nc2ccccc21 | 2.36%
COc1ccc(S(=O)(=O)N2CCC(C(=O)NCc3ccccn3)CC2)cc1OC | 2.6%
CCOC(=O)C(NC(=O)C1CCCN1C(=O)OCc1ccccc1)C(=O)OCC (stereo not drawn) | -8.77%
CSc1cccc(-n2cc(-c3ccc4c(c3)OCO4)[nH]c2=O)c1 | 25.8% (active)

Structure (SMILES) | inhibition
COc1ccc(/C=C2\N=C(SC)SC2=O)cc1OC | -0.19%
CCOC(=O)Cc1nnc(NC(=O)CSc2nnc3c4ccccc4n(C)c3n2)s1 | 14%
Cc1cccn2c(=O)c3cc(C(=O)NCc4cccnc4)c(=N)n(C(C)C)c3nc12 | 0.19%
CCc1cc2c(CN3CCN(CC)CC3)cc(=O)oc2cc1O | -1.87%
Cc1ccc(CNC(=O)CCc2ccc(S(=O)(=O)NCC(C)C)cc2)cc1 | 8.45%
COc1cc(/C=N\NC(=O)c2sc(N)nc2C)cc(OC)c1OC | 8.26%
O=C(Nc1ccc(-n2ccnc2P(=O)(O)c2ccccc2)cc1)c1ccccc1Cl | 75.1% (active)
Cc1cccc2cc(COC(=O)C(C)(C)C)c(=O)[nH]c12 | 4.55%
Cn1c(=O)c2nc(Cl)c(-c3ccccc3)nc2n(C)c1=O | 4.55%
CCN(C1=NS(=O)(=O)c2ccccc21)N(CC)S(=O)(=O)c1ccc(C)cc1 | -4.7%
Cc1nnc(SCC(=O)N2CCN(C(=O)c3ccco3)CC2)n1-c1ccccc1 | -1.57%
Cc1cc(C)n(-c2nc3c(c(=O)[nH]c(=O)n3C)n2Cc2cccc(Br)c2)n1 | 6.71%
O=C(CNC(=O)c1ccncc1)N/N=C/c1ccc(O)cc1O | 3.55%
COc1ccc(Br)cc1/C=N/NC(=O)c1cc(Br)ccc1O | 9.13%
O=C(CC1(c2ccc(Cl)cc2)C2CC3CC(C2)CC1C3)NCCO (stereo not drawn) | 3.19%
COc1ccc(CC(NC(C)=O)C(=O)NC2CCN(c3c(Cc4ccccc4)c(C)nc4ncnn34)CC2)c(OC)c1 (stereo not drawn) | -2.17%
NS(=O)(=O)c1ccc(CCNC(=O)CSc2nc3ccsc3c(=O)n2CC(=O)O)cc1 | 2.18%
COc1ccc(C2C(C(=O)OCC(=O)Nc3ccc(C)cc3)CCC(=O)N2c2ccc(OC)cc2)cc1 (stereo not drawn) | 23.9% (active)
CN(Cc1cnccn1)Cc1nc(Cc2cccc(F)c2)no1 | 2.76%
CC(=O)Nn1cnc2c(c1=O)C1(CCCCC1)Cc1ccccc1-2 | 4.35%
CC1CCCN(C(=O)CSc2nnc(-c3ccc(S(=O)(=O)N4CCOCC4)cc3)n2C)C1 (stereo not drawn) | 0.7%
O=C(N/N=C(\Cc1ncc[nH]1)c1ccccc1)c1ccccc1 | 19.5%
O=C(O)CC/C(=C\c1ccc(Cl)c([N+](=O)[O-])c1)c1nc2ccccc2s1 | 15.7%
